Several values for one entry are separate records, joined by “and”; a condition that tells them apart may be missing. Equal values may be shown once. A structure can be active in one record and inactive in another. Activity calls are given as the source filed them. Rule for the calls: active = hit-call score of the fitted dose curve at least 0.9, where 1 is the maximum; inactive = score below 0.9.
Columns and labels:
[1] = read-out: Monocyte Chemoattractant Protein-1 (MCP1), CCL2 (gene 6347); experiment: BSK_SAg_MCP1: BioMAP Diversity Plus: SAg Assay for Monocyte Chemoattractant Protein-1 (MCP1) Biomarker Activity (AID 2283090); conditions: primary human HUVEC with PBMC; actives raise or lower the signal
How it was run: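 MCP-1 levels in the endothelial–PBMC SAg co-culture were quantified by ELISA at 24 h post-dosing; both increases and decreases versus DMSO scored. Cytotoxicity monitored by SRB total protein in parallel cultures.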

[2] = read-out: E-selectin (Homo sapiens) (UniProt P16581); experiment: BSK_SAg_Eselectin: BioMAP Diversity Plus: SAg Assay for Eselectin Biomarker Activity (AID 2283091); conditions: primary human HUVEC with PBMC; actives raise or lower the signal
How it was run: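 HUVEC co-cultured with PBMC, compound dosed then read at 24 h; E-selectin measured by ELISA. Activity fitted bidirectionally against DMSO as negative control and baseline.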

[3] = read-out: Monokine induced gamma interferon (MIG), CXCL9 (gene 4283); experiment: BSK_SAg_MIG: BioMAP Diversity Plus: SAg Assay for Monokine induced gamma interferon (MIG) Biomarker Activity (AID 2283092); conditions: primary human HUVEC with PBMC; actives raise or lower the signal
How it was run: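 Measures CXCL9 protein by ELISA in a human vascular primary-cell co-culture (umbilical vein endothelium with PBMC) 24 h after chemical addition. Activity is scored up or down from the DMSO control.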

[4] = BSK_SAg_PBMCCytotoxicity: PBMC Cytotoxicity Assessment in the BioMAP Diversity Plus: SAg Assay (AID 2283093); conditions: primary human HUVEC with PBMC;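 note: PBMC viability measured as Alamar Blue reduction fluorescence at 546/580 nm; fitted both ways against DMSO so a hit may be loss or gain of signal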;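 for AC50: PBMC superantigen activated with SEB plus TSST-1 one hour after compound addition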
How it was run: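 HUVEC/PBMC co-culture; PBMC exposed to chemical 1 h before SEB and TSST-1 activation (20 ng/mL each), incubated 90 h, then Alamar Blue 6 h, fluorescence 546/580 nm. Bidirectional fit versus DMSO baseline.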

[5] = read-out: Interleukin-8 (IL8), CXCL8 (gene 3576); experiment: BSK_SAg_IL8: BioMAP Diversity Plus: SAg Assay for Interleukin-8 (IL8) Biomarker Activity (AID 2283094); conditions: primary human HUVEC with PBMC; actives raise or lower the signal
How it was run: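 Human umbilical vein endothelial cells co-cultured with PBMC, stimulated with superantigen; IL-8 measured by ELISA 24 h after chemical dosing. Bidirectional fitting versus DMSO; SRB staining in parallel cultures tracks cytotoxicity.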

[6] = BSK_SAg_Proliferation: Cell Proliferation Assessment in the BioMAP Diversity Plus: SAg Assay (AID 2283095); conditions: primary human HUVEC with PBMC
How it was run: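 Human umbilical vein endothelial cells co-cultured with PBMC; sulforhodamine B total-protein staining (0.1% SRB after 10% TCA fixation, absorbance 560 nm) at 96 h in sub-confluent culture. Fitted bidirectionally against DMSO.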

[7] = BSK_SAg_SRB: Viability Assessment in the BioMAP Diversity Plus: SAg Assay (AID 2283096); conditions: primary human HUVEC with PBMC;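 note: cells read one day after compound addition; hits may be either gain or loss of signal compared with DMSO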
How it was run: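 Human umbilical vein endothelial cells co-cultured with PBMC, read 24 h after compound dosing. Total protein measured by sulforhodamine B staining (0.1% SRB after 10% TCA fixation, absorbance 560 nm); bidirectional fit versus DMSO baseline.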

Measured: AC50

Sequence of E-selectin (Homo sapiens) (P16581 whole entry, looked up): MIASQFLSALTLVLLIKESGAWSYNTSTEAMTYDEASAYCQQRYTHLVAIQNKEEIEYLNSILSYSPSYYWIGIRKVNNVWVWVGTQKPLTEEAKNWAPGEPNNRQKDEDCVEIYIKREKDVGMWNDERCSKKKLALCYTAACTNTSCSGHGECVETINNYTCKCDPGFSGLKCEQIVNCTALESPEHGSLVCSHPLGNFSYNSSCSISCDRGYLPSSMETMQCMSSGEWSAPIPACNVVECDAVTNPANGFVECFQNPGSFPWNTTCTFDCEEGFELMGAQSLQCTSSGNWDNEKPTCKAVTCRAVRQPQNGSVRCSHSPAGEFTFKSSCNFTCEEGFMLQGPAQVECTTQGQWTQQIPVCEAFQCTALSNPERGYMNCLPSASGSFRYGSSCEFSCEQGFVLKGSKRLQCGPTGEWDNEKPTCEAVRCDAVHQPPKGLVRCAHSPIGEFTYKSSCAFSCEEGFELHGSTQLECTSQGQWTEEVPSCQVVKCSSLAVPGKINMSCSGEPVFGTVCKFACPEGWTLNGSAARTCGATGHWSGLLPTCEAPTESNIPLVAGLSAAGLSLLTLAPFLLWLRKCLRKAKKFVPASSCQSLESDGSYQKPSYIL

CCOC(=O)C1=NN(c2ccc(Cl)cc2Cl)C(C)(C(=O)OCC)C1 (centres undefined)
inactive: all assays above

CC1(C)CC(O)CC(C)(C)N1[O]
inactive: all assays above

CC(CCC(=O)O)(c1ccc(O)cc1)c1ccc(O)cc1
inactive: all assays above

CCOC(=O)C1=NOC(c2ccccc2)(c2ccccc2)C1
inactive: all assays above

Fc1ccc(Br)cc1
inactive: all assays above

CCCCCCCCC(CO)CCCCCC (centres undefined)
inactive: all assays above

CCCCCCCO
inactive: all assays above

CC=C(C)C(C)=O
inactive: all assays above

O=C(Oc1ccccc1)c1ccccc1C(=O)Oc1ccccc1
active: [6] 20 µM
inactive: all other assays above

Oc1c(Cl)cc(Cl)c(Cl)c1Cl
active: [1] 31.2 µM | [2] 20 µM | [3] 32.2 µM | [4] 0.0683 µM | [5] 29.9 µM | [6] 20 µM | [7] 20 µM

O=C(Cl)c1c(Cl)c(Cl)c(C(=O)Cl)c(Cl)c1Cl
inactive: all assays above

CCCCCCC=O
inactive: all assays above

CC/C=C\C/C=C\C/C=C\CCCCCCCC(=O)OC
active: [1] 33.8 µM | [2] 13 µM | [3] 37.2 µM | [4] 20 µM | [5] 20 µM | [6] 6.5 µM | [7] 29 µM

C=C(C)C(=O)OCCCCCCCCCCCC
inactive: all assays above

CC1=CC=C(C(C)C)CC1
inactive: all assays above

C=CC(=O)OCCCCCCOC(=O)C=C
active: [1] 11 µM | [2] 5.55 µM | [3] 7.05 µM | [4] 3.97 µM | [5] 0.714 µM | [6] 0.89 µM | [7] 20 µM

CCC1(C)C(=O)N(Cl)C(=O)N1Cl (centres undefined)
inactive: all assays above

c1ccc2c(c1)[nH]c1ccccc12
active: [5] 2.72 µM
inactive: [1] | [2] | [3] | [4] | [5] | [6] | [7]

COC(OC)(C(=O)c1ccccc1)c1ccccc1
inactive: all assays above

c1ccc(Nc2cccc3ccccc23)cc1
active: [1] 29.4 µM and 30.4 µM | [2] 31.8 µM and 33.5 µM | [4] 34.3 µM and 36.9 µM | [5] 31.1 µM and 30.7 µM | [6] 31.3 µM and 30.4 µM | [7] 28.7 µM and 30.3 µM
inactive: [3]

COc1ccc(C(=O)c2ccccc2)c(O)c1
inactive: all assays above

CCc1cccc(C)c1N(C(=O)CS(=O)(=O)O)C(C)COC (centres undefined)
inactive: all assays above

C=CC(=O)NC(C)(C)C
inactive: all assays above

c1ccc2sc(SSN3CCOCC3)nc2c1
active: [4] 20 µM | [6] 8.5 µM
inactive: all other assays above

COc1ccc(C(=O)/C(Br)=C\C(=O)O)cc1
inactive: [5]
active: [1] 20 µM | [2] 7.92 µM and 7.11 µM | [3] 35.2 µM and 34.5 µM | [4] 12 µM and 7.54 µM | [5] 3.97 µM | [6] 6.87 µM and 2.13 µM | [7] 25.9 µM and 31.6 µM

CC/C=C\CCOC(=O)c1ccccc1O
active: [1] 28.5 µM | [2] 29.7 µM | [4] 33.3 µM | [6] 31.2 µM | [7] 30.7 µM
inactive: [3] | [5]

C[N+](C)(C)CCCNS(=O)(=O)C(F)(F)C(F)(F)C(F)(F)C(F)(F)C(F)(F)C(F)(F)C(F)(F)C(F)(F)F
inactive: [1] | [2] | [3] | [4] | [5] | [6]
active: [4] 51.3 µM | [6] 46.5 µM | [7] 43.5 µM and 46.5 µM

CCCCC1C(=O)N(c2ccccc2)N(c2ccccc2)C1=O
inactive: all assays above

CCCC(C)C(=O)OCC (centres undefined)
inactive: all assays above

C=CC(=O)OCCCCCCCC(C)C
active: [4] 20 µM | [6] 23.3 µM
inactive: all other assays above

— PubChem BioAssay (EPA / NIEHS)
